Screening data: PubChem, The Scripps Research Institute Molecular Screening Center
The list is not random: actives were taken first. Their share in the collection is about 1.1%.
MOR-DOR ag-1: agonists of OPRM1-OPRD1 heterodimerization, primary screen, cell-based, luminescence; Mu-type opioid receptor (Homo sapiens) + Delta-type opioid receptor (Homo sapiens), …; cells; activation, % at 9.3 µM; actives 0.3% (n = 340,000); AID 504326, 2011
Target sequence (P35372 whole entry, looked up): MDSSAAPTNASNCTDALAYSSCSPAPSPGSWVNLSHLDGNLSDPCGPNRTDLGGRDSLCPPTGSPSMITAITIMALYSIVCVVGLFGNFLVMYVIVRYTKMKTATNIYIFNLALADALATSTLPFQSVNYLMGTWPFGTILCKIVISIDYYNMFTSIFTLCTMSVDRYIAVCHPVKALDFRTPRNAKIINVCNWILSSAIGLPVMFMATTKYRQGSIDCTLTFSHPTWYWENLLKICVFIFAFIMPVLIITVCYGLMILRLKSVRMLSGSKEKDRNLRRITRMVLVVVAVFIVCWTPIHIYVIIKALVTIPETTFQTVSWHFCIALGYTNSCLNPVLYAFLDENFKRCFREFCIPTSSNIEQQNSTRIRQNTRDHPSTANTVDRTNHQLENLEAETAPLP
Target sequence (P41143 whole entry, looked up): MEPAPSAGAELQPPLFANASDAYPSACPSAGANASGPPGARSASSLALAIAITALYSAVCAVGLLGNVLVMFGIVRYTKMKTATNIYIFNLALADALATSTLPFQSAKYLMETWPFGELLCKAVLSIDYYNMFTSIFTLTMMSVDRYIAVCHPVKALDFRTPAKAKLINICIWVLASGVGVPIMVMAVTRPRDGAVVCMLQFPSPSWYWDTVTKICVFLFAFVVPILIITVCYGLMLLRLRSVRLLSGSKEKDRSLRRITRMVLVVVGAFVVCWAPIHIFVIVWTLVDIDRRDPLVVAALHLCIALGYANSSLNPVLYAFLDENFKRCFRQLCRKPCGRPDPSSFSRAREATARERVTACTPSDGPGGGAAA
HTR5A inv ctr: HTR5A inverse agonists in luminescence cell assay, primary screen, counter-screen for OPRM1-OPRD1 heterodimer inverse agonist project, full-deck HTS | 5-hydroxytryptamine receptor 5A (Homo sapiens), P47898 | HTR5A cell line, inverse agonism | inhibition, % at 9.3 µM | actives 0.083% (n = 340,000) | AID 504634, 2011; in the data active = inhibition mostly above about 23%, no sharp cut-off; inactive = mostly below about 18%
HTR5A ag: HTR5A agonists in luminescence cell assay, primary screen, counter-screen for OPRM1-OPRD1 heterodimer agonist project, full-deck HTS; cell-based; 5-hydroxytryptamine receptor 5A (Homo sapiens), P47898; AID 504692, 2011; actives 0.61% (n = 340,000); activation, % at 9.3 µM; in the data active = activation mostly above about 9.5%, no sharp cut-off; inactive = mostly below about 7.6%
MOR-DOR inv ag: inverse agonists of MOR-DOR heterodimerization, primary screen, cell-based, luminescence; inhibition, % at 9.3 µM; Mu-type opioid receptor (Homo sapiens) + Delta-type opioid receptor (Homo sapiens), …; AID 504357, 2011; cell-based MOR-DOR heterodimer luminescence, inverse agonism; actives 0.21% (n = 340,000); in the data active = inhibition above about 22%, passing the limit was not always enough
MOR-DOR ag-2: OPRM1-OPRD1 heterodimerization promoters, counter-screen for HTR5A agonist project, cell-based, luminescence | U2OS counter-screen cells, complementation luminescence, 3 h | actives 13% (n = 800) | activation, % at 9.3 µM | shares compounds with HTR5A ag
HTR5A ag confirm: HTR5A agonists, retest of hits, confirmation, cell-based, luminescence; shares compounds with HTR5A ag; HTR5A agonist cell assay; activation, % at 9.3 µM; actives 17% (n = 800); in the data active = activation above about 17%
Each line names hits and unclear results; the compound was inactive in the other large screens (follow-up assays come after a bar, where shown). Cut-off read from the data, not from the text of the source, unless noted: active = activation above about 18%; inactive = the rest.

O=C(N/C(=C/c1ccc(F)cc1)C(=O)N1CCCC1)c1ccccc1	none
COc1ccc(CNC(=O)C2CCN(S(=O)(=O)c3c(C)noc3/C=C/N(C)C)CC2)cc1	none
COc1ccc(N2C(=O)c3ccccc3NC2c2ccc(OC)c(CSc3ccccn3)c2)cc1 (configuration not stated)	none
NS(=O)(=O)c1ccc(NC(=O)Cn2ncc3c2-c2ccccc2OC3)cc1	HTR5A ag 19 | MOR-DOR ag-2 inactive | HTR5A ag confirm inactive
Cc1ccc(NC(=S)N/N=C2\CC(C)(C)Oc3ccc(O)cc32)cc1	none
COC(=O)c1cc(NS(=O)(=O)c2ccc(N3CCOCC3)c(N)c2)cc(C(=O)OC)c1	HTR5A ag 15.0 | MOR-DOR ag-2 inactive | HTR5A ag confirm inactive
COc1cc(C(=O)O/N=C2\C=CC(=O)C=C2C)cc(OC)c1OC	none
Cc1ccc(C2Nc3ccccc3NC3=C2C(=O)CC(C)(C)C3)c(O)c1 (configuration not stated)	none
Cc1ccc(S(=O)(=O)N2CC(O)C[C@H]2C(=O)OCC(=O)N2CCN(c3ccc(F)cc3)CC2)cc1C (some centres not stated)	none
CC(=O)NC12CC3CC(C1)CC(C(=O)N1CCN(S(=O)(=O)c4ccccc4[N+](=O)[O-])CC1)(C3)C2	none
COc1ccc(OC)c(-c2csc(NC(=O)Cn3[nH]c(=O)c4ccccc4c3=O)n2)c1	HTR5A ag 31.1 | MOR-DOR ag-2 inactive | HTR5A ag confirm inactive
O=C(Nc1cccc(C(F)(F)F)c1)C1CCN(S(=O)(=O)c2ccc(N3CCCC3=O)cc2)CC1	none
COc1cc(NC(=O)c2ccccc2)ccc1NC(=O)c1cc2ccccc2o1	none
CC(=O)CCn1cnc([N+](=O)[O-])n1	HTR5A ag 15 | MOR-DOR ag-2 60 | HTR5A ag confirm inactive
CN(CC(=O)Nc1ccc(F)c(F)c1F)C(=O)Cc1ccc2c(c1)OCCO2	none
Cn1cc(C(=O)C(=O)NCCc2ccccc2)c2ccccc21	none
O[C@@H]1C2CCCC1[C@]1(O)CCCCC1C2 (some centres not stated)	HTR5A ag 18.7 | MOR-DOR ag-2 inactive | HTR5A ag confirm inactive
CCn1c(N2CCN(C(=O)NC3CCCCC3)CC2)nc2ccccc21	HTR5A ag 24 | MOR-DOR ag-2 inactive | HTR5A ag confirm inactive
c1ccc2c(c1)nc(N1CCOCC1)c1ccccc12	HTR5A ag 19 | MOR-DOR ag-2 inactive | HTR5A ag confirm inactive
COc1ccc(Cn2c(N)c(S(=O)(=O)c3cccs3)c3nc4ccccc4nc32)cc1	HTR5A ag 15 | MOR-DOR ag-2 inactive | HTR5A ag confirm inactive
c1cncc(-c2nc3ccccn3c2Nc2ccc3c(c2)OCCO3)c1	HTR5A ag 30 | MOR-DOR ag-2 inactive | HTR5A ag confirm inactive
CCCn1c(SCC(=O)Nc2cc(S(=O)(=O)N(C)C)ccc2OC)n[nH]c1=O	none
Cc1cc(C(=O)NNc2ccccc2F)no1	none
CC1CCCCC1NC(=O)CN1C(=O)NC(C)(c2cc(F)ccc2F)C1=O (configuration not stated)	none
COc1ccc(NC(=O)CN(C)C(=O)C2CC(=O)N(c3cccc4ccccc34)C2)cc1 (configuration not stated)	HTR5A ag 16.0 | MOR-DOR ag-2 inactive | HTR5A ag confirm inactive
CC(NC(=O)c1ccco1)c1ccc2c(c1)OCCO2 (configuration not stated)	HTR5A ag 15 | MOR-DOR ag-2 inactive | HTR5A ag confirm inactive
Cc1ccc2cc(CCNS(=O)(=O)c3ccc(Br)cc3)c(=O)[nH]c2c1C	none
O=C1OC[C@H]2CCCN2C(=O)[C@@H](CC(=O)N(CCO)Cc2ccccc2)C/C=C\C[C@@H]1Cc1ccc(F)cc1	none
O=C(Nc1nc(-c2cccs2)cs1)c1ccc(S(=O)(=O)N2CCCCC2)cc1	HTR5A ag 19 | MOR-DOR ag-2 inactive | HTR5A ag confirm inactive
COc1cccc(-c2sc3ccccc3c2-c2ccc(OCCN3CCCCC3)cc2)c1	HTR5A ag 17 | MOR-DOR ag-2 inactive | HTR5A ag confirm inactive
C/C(=C\c1ccccc1)CN1CCN(c2cccc(Cl)c2)CC1	none
N#CC(C#N)=C1C=CC=CN1/C(=C\c1ccco1)C(=O)c1ccc(-c2ccccc2)cc1	none
O=C(COC(=O)c1cc(S(=O)(=O)N2CCOCC2)c(Cl)cc1Cl)NCc1ccco1	none
